Experimental data from the supplement of paper PMC10646978.
± gives the standard deviation.

Key:
Details in all cases: modulator concentration 10 µM
[1] = tested on: RAW-Dual (murine macrophage reporter line); experiment: NF-kB reporter (SEAP) activity fold change vs agonist alone; higher = enhanced NF-kB activity
How it was run: (§1)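 Compound reached 10 μM final in each well by pin transfer, onto RAW-Dual murine macrophage reporter cells seeded at 50 000 per well in 384-well plates. After 1 hour at 37 °C, the cells were stimulated overnight with a PRR agonist. SEAP in the supernatant was read with QUANTI-Blue at 620 nm absorbance for NF-κB, and Lucia luciferase was read with QUANTI-Luc luminescence for IRF. Each signal was turned into fold change against the mean agonist-only control on the same plate, and two replicate plates were averaged with propagated errors.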

[2] = tested on: RAW-Dual (murine macrophage reporter line); experiment: IRF reporter (Lucia luciferase) activity fold change vs agonist alone; higher = enhanced IRF activity
How it was run: as §1

[3] = tested on: RAW-Dual (murine macrophage reporter line); experiment: viability score (confluency relative to resting cells, overnight) (fraction); higher = more viable, active = viable (0.7 or more)
How it was run: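 Overnight exposure to 10 μM final compound was carried out on RAW-Dual macrophages in 384-well plates. IncuCyte software generated two confluency masks over all wells imaged with IncuCyte. The viability score gives confluency in relation to resting cells. A compound met the cutoff if each mask exceeded 70% of resting cells.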

[4] = agonist: CpG ODN 1826 0.5 ug/mL

For `CN1CCN(C2=Nc3cc(Cl)ccc3Nc3ccccc32)CC1`, the NF-kB reporter [1, 4] was 0.713 ± 0.058, the NF-kB reporter ([1]; agonist: LPS 0.1 ug/mL) was 0.941 ± 0.057 and the NF-kB reporter ([1]; agonist: MPLA […]) was 1.13 ± 0.1. The IRF reporter ([2]; agonist: 3'3'-cGAMP 10 ug/mL) was 0.924 ± 0.064, the IRF reporter ([2]; agonist: LPS 0.1 ug/mL) was 1.47 ± 0.11 and the IRF reporter ([2]; agonist: MPLA […]) was 1.46 ± 0.12. For the same compound, the viability score [3] was 0.981 (active).
Work on `Cc1c(C)n2c3c(=O)n(CC=Cc4ccccc4)c(=O)n(C)c3nc2n1CCOCCO` yielded an NF-kB reporter [1, 4] of 0.702 ± 0.046, an NF-kB reporter ([1]; agonist: LPS 0.1 ug/mL) of 1.16 ± 0.091 and an NF-kB reporter ([1]; agonist: MPLA […]) of 1.03 ± 0.17. The IRF reporter ([2]; agonist: 3'3'-cGAMP 10 ug/mL) was 0.98 ± 0.055, the IRF reporter ([2]; agonist: LPS 0.1 ug/mL) was 1.03 ± 0.063 and the IRF reporter ([2]; agonist: MPLA […]) was 1.09 ± 0.085. For the same compound, the viability score [3] was 0.955 (active).
`Cc1c(C(=O)ON=C(N)c2ccncc2)cccc1[N+](=O)[O-]` gave an NF-kB reporter [1, 4] of 1.01 ± 0.08, an NF-kB reporter ([1]; agonist: LPS 0.1 ug/mL) of 0.996 ± 0.06 and an NF-kB reporter ([1]; agonist: MPLA […]) of 0.851 ± 0.069. It also gave an IRF reporter ([2]; agonist: 3'3'-cGAMP 10 ug/mL) of 0.421 ± 0.031, an IRF reporter ([2]; agonist: LPS 0.1 ug/mL) of 1.33 ± 0.099 and an IRF reporter ([2]; agonist: MPLA […]) of 1.23 ± 0.16. The viability score [3] was 0.992 (active).
With `CCN(CC)CCN1C(=O)C(O)=C(C(=O)c2ccc(C)cc2)C1c1ccccc1` (stereo unspecified) the NF-kB reporter [1, 4] was 0.996 ± 0.078, the NF-kB reporter ([1]; agonist: LPS 0.1 ug/mL) was 0.974 ± 0.064 and the NF-kB reporter ([1]; agonist: MPLA […]) was 0.893 ± 0.041. The IRF reporter ([2]; agonist: 3'3'-cGAMP 10 ug/mL) was 0.827 ± 0.059, the IRF reporter ([2]; agonist: LPS 0.1 ug/mL) was 0.999 ± 0.11 and the IRF reporter ([2]; agonist: MPLA […]) was 0.896 ± 0.2. The viability score [3] was 0.996 (active).
With `Cn1nc(CNC(=O)c2cccc3ccccc23)cc1C1CC1` the NF-kB reporter [1, 4] was 1.18 ± 0.067, the NF-kB reporter ([1]; agonist: LPS 0.1 ug/mL) was 0.852 ± 0.065 and the NF-kB reporter ([1]; agonist: MPLA […]) was 0.963 ± 0.025. The IRF reporter ([2]; agonist: 3'3'-cGAMP 10 ug/mL) was 0.833 ± 0.031, the IRF reporter ([2]; agonist: LPS 0.1 ug/mL) was 1.06 ± 0.059 and the IRF reporter ([2]; agonist: MPLA […]) was 0.962 ± 0.15. For the same compound, the viability score [3] was 0.817 (active).
Compound `COc1ccc(Cl)c(Nc2nc3ccccc3nc2NS(=O)(=O)c2cccc(NC(=O)C(C)(C)N)c2)c1` has an NF-kB reporter [1, 4] of 0.841 ± 0.23, an NF-kB reporter ([1]; agonist: LPS 0.1 ug/mL) of 1.05 ± 0.12 and an NF-kB reporter ([1]; agonist: MPLA […]) of 1.11 ± 0.087. The IRF reporter ([2]; agonist: 3'3'-cGAMP 10 ug/mL) was 0.221 ± 0.013, the IRF reporter ([2]; agonist: LPS 0.1 ug/mL) was 1.21 ± 0.13 and the IRF reporter ([2]; agonist: MPLA […]) was 1.32 ± 0.3. For the same compound, the viability score [3] was 0.592 (inactive).
`O=C(c1cc(C(F)(F)F)cc(C(F)(F)F)c1)N1CCOCC1CO` (stereo unspecified) gave an NF-kB reporter [1, 4] of 0.94 ± 0.053, an NF-kB reporter ([1]; agonist: LPS 0.1 ug/mL) of 1.03 ± 0.12 and an NF-kB reporter ([1]; agonist: MPLA […]) of 0.869 ± 0.099. The IRF reporter ([2]; agonist: 3'3'-cGAMP 10 ug/mL) was 0.969 ± 0.072, the IRF reporter ([2]; agonist: LPS 0.1 ug/mL) was 1.04 ± 0.092 and the IRF reporter ([2]; agonist: MPLA […]) was 0.989 ± 0.38. For the same compound, the viability score [3] was 0.999 (active).
With `COc1ncc(-c2ccc3nccc(-c4ccnnc4)c3c2)cc1NS(=O)(=O)c1ccc(F)cc1F` the NF-kB reporter [1, 4] was 1.56 ± 0.067, the NF-kB reporter ([1]; agonist: LPS 0.1 ug/mL) was 1.79 ± 0.14 and the NF-kB reporter ([1]; agonist: MPLA […]) was 3.01 ± 0.16. It also gave an IRF reporter ([2]; agonist: 3'3'-cGAMP 10 ug/mL) of 0.389 ± 0.051, an IRF reporter ([2]; agonist: LPS 0.1 ug/mL) of 1.2 ± 0.1 and an IRF reporter ([2]; agonist: MPLA […]) of 2.66 ± 0.33. For the same compound, the viability score [3] was 0.33 (inactive).
In the case of `O=S(=O)(NCCOCc1ccccc1)c1ccccc1`, the NF-kB reporter [1, 4] is reported as 1.13 ± 0.093, the NF-kB reporter ([1]; agonist: LPS 0.1 ug/mL) is reported as 1.05 ± 0.076 and the NF-kB reporter ([1]; agonist: MPLA […]) is reported as 1.04 ± 0.14. It also gave an IRF reporter ([2]; agonist: 3'3'-cGAMP 10 ug/mL) of 1.02 ± 0.068, an IRF reporter ([2]; agonist: LPS 0.1 ug/mL) of 1.19 ± 0.18 and an IRF reporter ([2]; agonist: MPLA […]) of 1.27 ± 0.21. The viability score [3] was 0.966 (active).
With `CN1CCN(c2c(F)cc3c(=O)c(C(=O)O)cn4c3c2OCN4C)CC1` the NF-kB reporter [1, 4] was 1.2 ± 0.34, the NF-kB reporter ([1]; agonist: LPS 0.1 ug/mL) was 1.09 ± 0.093 and the NF-kB reporter ([1]; agonist: MPLA […]) was 0.971 ± 0.099. The IRF reporter ([2]; agonist: 3'3'-cGAMP 10 ug/mL) was 0.958 ± 0.039, the IRF reporter ([2]; agonist: LPS 0.1 ug/mL) was 1.26 ± 0.15 and the IRF reporter ([2]; agonist: MPLA […]) was 1.25 ± 0.12. For the same compound, the viability score [3] was 0.995 (active).
Work on `Cc1c(OCC(F)(F)F)ccnc1CS(=O)c1nc2ccccc2[nH]1` (stereo unspecified) yielded an NF-kB reporter [1, 4] of 1 ± 0.16, an NF-kB reporter ([1]; agonist: LPS 0.1 ug/mL) of 0.915 ± 0.28 and an NF-kB reporter ([1]; agonist: MPLA […]) of 0.929 ± 0.063. For the same compound, the IRF reporter ([2]; agonist: 3'3'-cGAMP 10 ug/mL) was 0.699 ± 0.037, the IRF reporter ([2]; agonist: LPS 0.1 ug/mL) was 1.11 ± 0.3 and the IRF reporter ([2]; agonist: MPLA […]) was 1.07 ± 0.096. For the same compound, the viability score [3] was 0.984 (active).
Compound `CC1(C)[C@H](C(=O)O)N2C(=O)C[C@H]2S1(=O)=O` has an NF-kB reporter [1, 4] of 0.998 ± 0.11, an NF-kB reporter ([1]; agonist: LPS 0.1 ug/mL) of 1.05 ± 0.079 and an NF-kB reporter ([1]; agonist: MPLA […]) of 1.06 ± 0.033. It also gave an IRF reporter ([2]; agonist: 3'3'-cGAMP 10 ug/mL) of 0.944 ± 0.072, an IRF reporter ([2]; agonist: LPS 0.1 ug/mL) of 0.931 ± 0.038 and an IRF reporter ([2]; agonist: MPLA […]) of 0.859 ± 0.068. For the same compound, the viability score [3] was 0.994 (active).
For `N=C(N)NCCN1CCCCCCC1.O=S(=O)(O)O`, the NF-kB reporter [1, 4] was 1.25 ± 0.3, the NF-kB reporter ([1]; agonist: LPS 0.1 ug/mL) was 1.11 ± 0.088 and the NF-kB reporter ([1]; agonist: MPLA […]) was 1.24 ± 0.26. For the same compound, the IRF reporter ([2]; agonist: 3'3'-cGAMP 10 ug/mL) was 0.929 ± 0.032, the IRF reporter ([2]; agonist: LPS 0.1 ug/mL) was 1.27 ± 0.14 and the IRF reporter ([2]; agonist: MPLA […]) was 1.24 ± 0.12. The viability score [3] was 0.993 (active).
